Where “and” joins values, the source holds several entries; their conditions need not be identical. Equal values may be shown once.
Experiment: compound effects on hepatocellular carcinoma cell viability – HepG2, calcein-AM fluorescence, 48 h, basal, profiling panel (AID 1164); also: test concentration not given here
Conditions: higher = more signal

**Q.** For `CC(=O)OC[C@H]1O[C@H](C#CC(C)(C)C)C=C[C@@H]1OC(C)=O`, which z-score is on record?
**A.** -0.24

**Q.** Which z-score does the source give for `COc1ccc(O[C@H]2C=C[C@@H](c3ccccc3)O[C@@H]2COC(=O)CCC(C)=NO[C@H](C)c2cn([C@H](CO)Cc3ccccc3)nn2)cc1` here?
**A.** -1.06 and -0.619

**Q.** For `CCCC[C@@H]1CN2[C@H](c3ccc(Br)cc3)[C@@H](C)CC[C@H]2C(=O)O1`, which z-score is on record?
**A.** 0.155 and 0.493

**Q.** With `CC(CO)N1C(=O)[C@@H]2C3C(=O)OCCC=C[C@H]3OC23C=CCN(C(C)(C)C)C(=O)[C@@H]13` (stereo not given in full) as the compound, how does the z-score read?
**A.** -1.27 and -0.487

**Q.** With `C=CCN(C(=O)C1N(CCOCCO)C(=O)C2C(C(=O)O)C3C=CC21O3)C(C)(C)C` (stereo not given) as the compound, how does the z-score read?
**A.** 0.108 and 0.442

**Q.** Which z-score does the source give for `C[C@@H](ON=C1[C@H]2CCn3c(=O)n(-c4ccccc4)c(=O)n3[C@H]2[C@H](O)[C@@H]2O[C@H]12)c1cn([C@H](CO)Cc2ccccc2)nn1` here?
**A.** 0.567

**Q.** Which z-score does the source give for `CO[C@H]1COC(=O)CC=C[C@H](C)[C@H](OC)COC(=O)[C@@H](C)COC(=O)CC=C[C@@H]1C` here?
**A.** 0.0517 and 1.24

**Q.** Which z-score does the source give for `COC(=O)[C@H](C)NC(=O)CCC1CC(OC(=O)NCCc2ccc(F)cc2)CC2(CCCC(COC(=O)NCCCN3CCCC3=O)O2)O1` (stereo not given in full) here?
**A.** -1.32

**Q.** Which z-score does the source give for `CCOC(=O)[C@@H]1CC2O[C@]23C[C@@H]1C(=O)N1CCC[C@@H]1[C@H]3O[Si](C)(C)C(C)(C)C` (stereo not given in full) here?
**A.** -0.526 and -0.885

**Q.** For `C[C@@H]1CC[C@H]2C(=O)O[C@H](CN=[N+]=[N-])CN2[C@H]1c1ccc(Br)cc1`, which z-score is on record?
**A.** -2.75 and -0.113

**Q.** For `O=c1n(-c2ccccc2)c(=O)n2n1CC[C@@H]1C(=NOC[C@@H](O)COCc3ccco3)[C@H]3O[C@H]3[C@@H](O)[C@@H]12`, which z-score is on record?
**A.** -0.0728 and -0.713

**Q.** For `C=C(C)C(=O)OC[C@@H]1CN2[C@@H](CC[C@@H](C)[C@@H]2c2ccc(Br)cc2)C(=O)O1`, which z-score is on record?
**A.** 1.08

**Q.** With `CCCNC(=O)OC[C@H]1O[C@H](CCON=C(C)CCC(=O)OC[C@H]2O[C@H](C#Cc3ccccc3)C=C[C@@H]2Oc2ccc(C)cc2)C=C[C@@H]1Oc1ccc(OC)cc1` as the compound, how does the z-score read?
**A.** -0.433

**Q.** For `C=C[C@@H](OC)[C@H](O)c1ccc(O)c(F)c1`, which z-score is on record?
**A.** -0.232 and 0.531

**Q.** For `COCn1c2ccccc2c2nnc(C(C)=O)nc21`, which z-score is on record?
**A.** -0.786 and -0.47

**Q.** With `CC[C@@H]1C(Sc2ccccc2)C(C(=O)O)[C@H](c2ccc(C)cc2)N1S(=O)(=O)c1ccc(C)cc1` (stereo not given in full) as the compound, how does the z-score read?
**A.** 0.364 and 0.126

**Q.** With `C=CCN(C(=O)C(c1cccs1)N(C(=O)/C=C\C(=O)O)c1c(Cl)cccc1CO)c1ccc(OC)cc1` (stereo not given) as the compound, how does the z-score read?
**A.** 0.24 and 0.365

**Q.** With `CO[C@@H]1COC(=O)[C@H](Cc2ccccc2)NC(=O)CC=C[C@@H](C)[C@H](OC)COC(=O)[C@@H](C)NC(=O)CC=C[C@H]1C` as the compound, how does the z-score read?
**A.** 0.0488 and 1.09

**Q.** With `CCOC(=O)[C@@H]1CC=C2CC1C(=O)N1CCC[C@@H]1[C@H]2O[Si](C)(C)C(C)(C)C` (stereo not given in full) as the compound, how does the z-score read?
**A.** -0.45 and -1.76

**Q.** Which z-score does the source give for `C[C@@H](c1ccccc1)N1C(=O)[C@H]2[C@H]3[C@H](O)[C@H](O)CC(=O)[C@@H]3CC[C@H]2C1=O` here?
**A.** 1.15

**Q.** With `C[C@@H]1CC[C@H]2C(=O)NC[C@@H](O)CN2[C@H]1c1ccc(Br)cc1` as the compound, how does the z-score read?
**A.** -0.141 and 0.284

**Q.** For `CC(C)[Si]1(C(C)C)OCc2cc(CCCc3cc4c(c(CCc5ccccc5)n3)[Si](C(C)C)(C(C)C)OC4)nc(CCc3ccccc3)c21`, which z-score is on record?
**A.** -0.661 and -0.566

**Q.** For `Cc1cc2c(nc1C)CCCN2CC(C)ON=C[C@@H](C)[C@H](OCc1ccccc1)C(C)C` (stereo not given in full), which z-score is on record?
**A.** 0.122

**Q.** For `C=CCN(C(=O)C(c1cccs1)N(C(=O)/C=C\C(=O)O)c1ccc(CCO)cc1)C(C)(C)C` (stereo not given), which z-score is on record?
**A.** -0.0749 and -0.55

**Q.** For `C=C[C@@H](OC)[C@H](O)c1ccc(OCCO)cc1`, which z-score is on record?
**A.** 0.124 and 0.628

**Q.** Which z-score does the source give for `C=CCN(C(=O)C(c1cccs1)N(CCOCCO)C(=O)/C=C\C(=O)O)c1ccc(OC)cc1` (stereo not given) here?
**A.** 1.23 and 0.751

**Q.** For `C=C[C@@H](C)[C@H](O)c1ccc(O)c2ccccc12`, which z-score is on record?
**A.** -0.988 and -0.789

**Q.** For `C[C@@H]1CN2[C@@H](CC[C@@H](C)[C@@H]2c2ccc(Br)cc2)C(=O)O1`, which z-score is on record?
**A.** -0.163 and 0.959

**Q.** Which z-score does the source give for `C=CCN(C(=O)C1N(c2ccc(CCO)cc2)C(=O)C2C(C(=O)O)C3C=CC21O3)c1ccc(OC)cc1` (stereo not given) here?
**A.** -0.535 and -0.905

**Q.** Which z-score does the source give for `C=C[C@H](C)[C@@H](O)c1ccc(OCCO)cc1` here?
**A.** -0.211 and 0.619

**Q.** Which z-score does the source give for `C=CCN(C(=O)C(c1cccs1)N(CCOCCO)C(=O)/C=C\C(=O)O)C(C)(C)C` (stereo not given) here?
**A.** 1.25 and 0.41

**Q.** With `COC(=O)C1=C(C)N(Cc2ccccc2)[C@]23O[C@](C(=O)OC)(C(=O)N2[C@@H]1c1ccccc1)[C@@H](c1ccccc1)[C@@H]3C(=O)c1ccccc1` as the compound, how does the z-score read?
**A.** 0.344 and 0.832

**Q.** Which z-score does the source give for `C=CCN(CCCC)C(=O)C1N(C(C)(C)CO)C(=O)C2C(C(=O)O)C3C=CC21O3` (stereo not given) here?
**A.** 0.0674 and -0.857

**Q.** With `Cc1ccc(S(=O)(=O)N[C@H]2COC(=O)[C@@H](C)COC(=O)[C@H](C)NC(=O)CC=C[C@H]2C)cc1` as the compound, how does the z-score read?
**A.** -0.107

**Q.** With `Cc1ccc(S(=O)(=O)OC[C@@H]2CN3[C@@H](CC[C@@H](C)[C@@H]3c3ccc(Br)cc3)C(=O)O2)cc1` as the compound, how does the z-score read?
**A.** 0.462 and 0.028

**Q.** For `COC(=O)C1=C(C)N(Cc2ccccc2)C2=C(C(=O)c3ccccc3)[C@H](c3ccccc3)[C@@](O)(C(=O)OC)C(=O)N2[C@@H]1c1ccccc1`, which z-score is on record?
**A.** 0.217 and 1.26

**Q.** For `C=CCN(Cc1ccccc1)C(=O)C(c1cccs1)N(C(=O)/C=C\C(=O)O)c1ccc(CCO)cc1` (stereo not given), which z-score is on record?
**A.** 0.391 and 0.373

**Q.** Which z-score does the source give for `CCOC(=O)[C@H](Cc1ccccc1)NC(=O)CCC1CC(OC(=O)NCc2cccc3ccccc23)CC2(CCCC(COC(=O)NCCCN3CCCC3=O)O2)O1` (stereo not given in full) here?
**A.** -0.93

**Q.** For `COC(=O)c1c2oc(c1C(=O)OC)C(=O)N[C@@H](Cc1ccccc1)Cn1cc(nn1)C1(CCCCC1)NC(=O)N[C@H](CO)CC2`, which z-score is on record?
**A.** 0.893 and 0.0236

**Q.** For `C=CCN(CCCCC)C(=O)C1N(c2ccc(CCO)cc2)C(=O)C2C(C(=O)O)C3C=CC21O3` (stereo not given), which z-score is on record?
**A.** -0.97 and 0.288
